The source of these data is PubChem BioAssay (Tox21).

The nature of assay [1]: qHTS assay to identify small molecule agonists of the RXR signaling pathway - cell viability counter screen (AID 1159529).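 Note: HEK 293T cells carrying an RXR-alpha UAS beta-lactamase reporter; series mostly up to about 77 µM; nearly all actives have a fitted effect of over 50% in size.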 The method, boiled down:
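Viability read-out for the RXR-alpha agonist qHTS: luminescent CellTiter-Glo signal after 30 min at RT. HEK 293T bla reporter cells, 2% charcoal-stripped FBS, 16 hr compound incubation; tetraoctyl ammonium bromide as cytotoxic control.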
A general note: Quantitative high-throughput screening tests each substance at several concentrations.

A short description of assay [2]: qHTS assay to identify small molecule antagonists of the retinoid acid receptor (RAR) signaling pathway - cell viability counter screen (AID 1159551). Note: nearly all actives have a fitted effect of over 35% in size. The method, boiled down:
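Measured by luminescent ATP detection, viability reflects C3RL4 cells treated 6 h at 37 C with test chemicals in the presence of 1 uM (final) retinol.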

Assay [3] is described as follows: qHTS assay to identify small molecule antagonists of the retinoic acid receptor (RAR) signaling pathway (AID 1159552; note: nearly all actives have a fitted effect of over 50% in size). The procedure, abridged:
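Using a RARE-driven luciferase construct in C3RL4 cells, retinol at 1 uM final provided the agonist stimulus while compounds were co-applied. After 6 hours at 37 C, luminescence was recorded to flag inhibitors of retinol signaling.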

Assay [4] is described as follows: qHTS assay to identify small molecule agonists of the retinoic acid receptor (RAR) signaling pathway (AID 1159553). Note: potency is the fitted concentration of half-maximal effect. The procedure, abridged:
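6 hr compound exposure (DMSO vehicle) of overnight-plated C3RL4 RARE-luc cells at 37 C; luminescence quantified after 30 min RT with luciferase reagent.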

A short description of assay [5]: qHTS assay to identify small molecule antagonists of the estrogen related receptor (ERR) signaling pathway from Tox21 library - cell viability counter screen (AID 1224834). Note: nearly all actives have a fitted effect of over 30% in size. Note: potency is the fitted concentration of half-maximal effect. The procedure, abridged: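 Seeded ERR cells were rested 6 h at 37 C/5% CO2 before compounds, positive and negative controls or DMSO were added. Incubation continued for 17.5 h, and viability was then quantified by CellTiter-Fluor fluorescence.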

In assay [6] the target is Luciferin 4-monooxygenase (Photinus pyralis) (UniProt P08659). In words: qHTS assay to identify small molecule inhibitors of firefly luciferase (AID 1224835). Note: nearly all actives have a fitted effect of over 25% in size. Note: potency is the fitted concentration of half-maximal effect. The procedure, abridged: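 Inhibition of purified Photinus luciferase is measured by luminescence. Substrate levels (D-luciferin, ATP) sit at their KM values. Each compound is tested in a concentration series.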
Assay [7] in a line: qHTS assay to identify small molecule agonists of the constitutive androstane receptor (CAR) signaling pathway - cell viability counter screen (AID 1224836). Note: series mostly up to about 92 µM; nearly all actives have a fitted effect of over 45% in size. The method, boiled down:
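Multiplexed viability check: HepG2-CYP2B6-hCAR cells, 15-point compound dosing, 0.75 uM PK11195 final, 23 h at 37 C, CellTiter-Fluor fluorescence.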

Assay [8] is described as follows: qHTS assay to identify small molecule antagonists of the constitutive androstane receptor (CAR) signaling pathway - cell viability counter screen (AID 1224837). Note: series mostly up to about 92 µM; nearly all actives have a fitted effect of over 45% in size. The method, boiled down: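 To flag cytotoxic false antagonists, HepG2 hCAR/CYP2B6-2.2kb cells were treated 23 hr with 15-concentration compound series and 50 nM CITCO at 37 C/5% CO2; CellTiter-Fluor fluorescence was the measured end point.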

A short description of assay [9]: qHTS assay to identify small molecule antagonists of the estrogen related receptor signaling pathway with the pleiotropic PPARgamma coactivator (PGC) from Tox21 10K library - cell viability counter screen (AID 1224840; active = well fitted cell-killing curve with a large enough effect in the repeat runs, not every such curve was filed as active; note: nearly all actives have a fitted effect of over 40% in size; note: potency is the fitted concentration of half-maximal effect). The method, boiled down:
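Seeded PGC/ERR cells (2,000/well, 6 h, 37 C/5% CO2) get compound by pin tool; 17.5 h incubation at 37 C; CellTiter-Fluor added, 30 min, fluorescence measured.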

Assay [10] in a line: qHTS assay to identify small molecule antagonists of the estrogen related receptor signaling pathway with the pleiotropic PPARgamma coactivator (PGC) from Tox21 10K library (AID 1224841; call rule not given here; note: series mostly up to about 92 µM; actives are mostly falling curves and most rising ones were filed inactive; nearly all actives have a fitted effect of over 50% in size). The procedure, abridged:
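Test chemicals dissolved in DMSO were applied to pre-incubated (6 h) PGC/ERR cells at 2,000 cells/well for an 18 h, 37 C treatment; reporter luminescence was then read using One-Glo.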

A short description of assay [11]: qHTS assay to identify small molecule agonists of the estrogen related receptor signaling pathway with the pleiotropic PPARgamma coactivator (PGC) from Tox21 10K library (AID 1224842). Note: nearly all actives have a fitted effect of over 15% in size. Note: potency is the fitted concentration of half-maximal effect. The method, boiled down: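 Luminescence from One-Glo (30 min, room temperature) measured after PGC/ERR cells had 18 h at 37 C with pinned compound (23 nL in DMSO). Cells had been seeded at 2,000 per well and pre-incubated 6 h.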

Assay [12] deals with Thyrotropin receptor (Homo sapiens) (UniProt P16473). Briefly: qHTS assay to identify small molecule agonists of the thyroid stimulating hormone receptor (TSHR) signaling pathway (AID 1224843; calls by dose curve; note: nearly all actives have a fitted effect of over 45% in size; note: potency is the fitted concentration of half-maximal effect). The method, boiled down: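 Agonist activity read as cAMP rise via d2/cryptate HTRF competition, 1 h room-temperature detection, in HEK293 cells expressing TSHR. Fifteen-point titrations, each run in triplicate, with a 30 min room-temperature incubation beforehand.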

The nature of assay [13]: qHTS assay to identify small molecule antagonists of the estrogen related receptor (ERR) signaling pathway - cell viability counter screen (AID 1224818). Note: potency is the fitted concentration of half-maximal effect. The method, boiled down: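 Compounds dissolved in DMSO were applied to ERR cells seeded at 2,000 per well 6 h earlier. Cell viability followed 17.5 h later via 30-min CellTiter-Fluor fluorescence.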
Assay [14] can be described thus: qHTS assay to identify small molecule antagonists of the estrogen related receptor signaling pathway with the pleiotropic PPARgamma coactivator (PGC) cell viability counter screen (AID 1224822; note: series mostly up to about 46 µM). The method, boiled down: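 Counter screen for cell viability: PGC/ERR cells, 6 h pre-incubation after plating, 17.5 h compound exposure at 37 C, fluorescence from CellTiter-Fluor after 30 min.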

Assay [15] deals with Nuclear receptor subfamily 1 group I member 3 (Homo sapiens) (UniProt Q14994). Briefly: qHTS assay to identify small molecule antagonists of the constitutive androstane receptor (CAR) signaling pathway (AID 1224838).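 Note: HepG2 cells stably expressing hCAR with CYP2B6 luciferase reporter stimulated by CITCO; nearly all actives have a fitted effect of over 40% in size.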 The method, boiled down:
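Human hepatoma HepG2 cells expressing hCAR and a CYP2B6 promoter (2.2 kb) luciferase construct; compound titration (15 points) with 50 nM CITCO final, 24 h at 37 C/5% CO2; luminescence via ONE-Glo after 30 min at room temperature.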

For assay [16] the target is unchanged. Briefly: qHTS assay to identify small molecule agonists of the constitutive androstane receptor (CAR) signaling pathway (AID 1224839). Note: nearly all actives have a fitted effect of over 15% in size. Note: potency is the fitted concentration of half-maximal effect. The procedure, abridged: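 Using human hepatoma HepG2 cells engineered with hCAR and a CYP2B6-2.2kb reporter, 15-concentration compound series were incubated 24 h alongside PK11195 at 0.75 uM final, with luminescence quantified afterwards.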

Assay [17] can be described thus: qHTS assay to identify small molecule antagonists of the estrogen related receptor (ERR) signaling pathway (AID 1224819;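 note: luminescence from an ERR-driven luciferase reporter measured with One-Glo reagent; series mostly up to about 46 µM; nearly all actives have a fitted effect of over 50% in size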). The procedure, abridged:
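Compounds dissolved in DMSO were pin-transferred onto ERR cells that had been plated 6 h earlier, and cells were then incubated 18 h at 37 C; signal was luciferase luminescence via One-Glo.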

Assay [18] in a line: qHTS assay to identify small molecule agonists of the estrogen related receptor (ERR) signaling pathway (AID 1224820). Note: potency is the fitted concentration of half-maximal effect. The procedure, abridged:
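An ERR cell line provided by NTP was seeded at 2,000 cells per well and allowed to settle for 6 h before compounds in DMSO were added. After 18 h at 37 C, luciferase activity was measured by One-Glo luminescence.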

The subject of assay [19] is estrogen-related receptor alpha (ERRalpha) with PGC-1alpha coactivator, human. Briefly: qHTS assay to identify small molecule antagonists of the estrogen related receptor signaling pathway with the pleiotropic PPARgamma coactivator (PGC) (AID 1224821; calls by dose curve). The procedure, abridged:
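A PGC/ERR cell line supplied by NTP is seeded, allowed 6 h at 37 C, and treated with test compounds in DMSO for 18 h. Signal is then measured as luciferase luminescence using One-Glo.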

Assay [20] can be described thus: qHTS assay to identify small molecule agonists of the estrogen related receptor signaling pathway with the pleiotropic PPARgamma coactivator (PGC) (AID 1224823). Note: potency is the fitted concentration of half-maximal effect. The method, boiled down: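 Compounds dissolved in DMSO are added by pin tool to PGC/ERR cells that have settled for 6 h, and incubation continues 18 h at 37 C. Reporter output is measured as One-Glo luminescence.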

Records with an inconclusive call do not appear. A number with no mark means an inactive call. Activity calls are given as the source filed them. Unless noted, calls come from the whole dose curve; as a rule, active = well fitted curve in the direction sought with a large enough effect in the repeat runs; inconclusive = weak or mixed curves; inactive = no such curve, though single readings can be large; an effect the other way counts as inactive or inconclusive.

Chain of Thyrotropin receptor (Homo sapiens) (P16473 whole entry, looked up): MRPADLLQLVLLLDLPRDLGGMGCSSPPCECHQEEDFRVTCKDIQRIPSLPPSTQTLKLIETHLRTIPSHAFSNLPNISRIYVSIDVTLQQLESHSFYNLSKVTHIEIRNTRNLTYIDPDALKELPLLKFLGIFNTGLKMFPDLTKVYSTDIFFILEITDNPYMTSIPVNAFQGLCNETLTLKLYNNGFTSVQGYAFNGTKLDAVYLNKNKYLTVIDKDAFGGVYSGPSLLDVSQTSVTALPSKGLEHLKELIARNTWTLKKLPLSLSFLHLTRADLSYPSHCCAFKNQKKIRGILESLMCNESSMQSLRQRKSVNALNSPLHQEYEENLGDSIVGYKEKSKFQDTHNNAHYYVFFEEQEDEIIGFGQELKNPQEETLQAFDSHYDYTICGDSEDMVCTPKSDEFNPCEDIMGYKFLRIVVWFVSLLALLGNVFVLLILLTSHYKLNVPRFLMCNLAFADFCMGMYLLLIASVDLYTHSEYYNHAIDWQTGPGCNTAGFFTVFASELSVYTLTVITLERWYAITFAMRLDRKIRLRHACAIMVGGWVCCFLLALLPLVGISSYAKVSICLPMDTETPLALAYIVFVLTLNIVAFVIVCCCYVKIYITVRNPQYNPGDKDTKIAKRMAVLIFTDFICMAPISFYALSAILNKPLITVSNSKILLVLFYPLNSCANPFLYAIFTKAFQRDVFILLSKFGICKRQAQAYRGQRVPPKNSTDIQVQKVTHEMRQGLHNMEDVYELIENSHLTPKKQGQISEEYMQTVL
Chain of Nuclear receptor subfamily 1 group I member 3 (Homo sapiens) (Q14994 whole entry, looked up): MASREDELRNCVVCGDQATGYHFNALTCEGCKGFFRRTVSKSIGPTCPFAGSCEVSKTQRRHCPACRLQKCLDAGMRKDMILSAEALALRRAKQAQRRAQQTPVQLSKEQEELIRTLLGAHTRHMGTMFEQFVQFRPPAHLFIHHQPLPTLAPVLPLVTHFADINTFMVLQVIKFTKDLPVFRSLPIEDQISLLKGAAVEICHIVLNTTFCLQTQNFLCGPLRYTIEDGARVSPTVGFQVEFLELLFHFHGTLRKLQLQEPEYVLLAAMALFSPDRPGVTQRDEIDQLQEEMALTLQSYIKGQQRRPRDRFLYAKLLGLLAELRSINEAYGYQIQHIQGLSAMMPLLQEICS
Chain of Luciferin 4-monooxygenase (Photinus pyralis) (P08659 whole entry, looked up): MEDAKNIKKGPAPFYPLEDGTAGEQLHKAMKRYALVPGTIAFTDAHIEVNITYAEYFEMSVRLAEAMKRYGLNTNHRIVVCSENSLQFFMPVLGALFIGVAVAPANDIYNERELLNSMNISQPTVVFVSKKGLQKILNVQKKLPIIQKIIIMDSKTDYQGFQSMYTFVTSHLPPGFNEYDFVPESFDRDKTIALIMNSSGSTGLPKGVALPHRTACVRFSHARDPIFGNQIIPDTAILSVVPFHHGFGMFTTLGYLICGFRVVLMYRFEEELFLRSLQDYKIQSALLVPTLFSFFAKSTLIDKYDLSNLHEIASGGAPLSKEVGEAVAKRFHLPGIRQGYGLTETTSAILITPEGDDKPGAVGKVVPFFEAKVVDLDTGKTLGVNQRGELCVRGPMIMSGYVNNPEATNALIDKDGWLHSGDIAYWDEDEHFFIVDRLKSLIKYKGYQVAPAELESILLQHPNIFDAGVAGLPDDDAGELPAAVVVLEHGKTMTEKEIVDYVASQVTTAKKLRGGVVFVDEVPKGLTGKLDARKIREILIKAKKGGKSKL

Regarding `ClC1(Cl)C2(Cl)C3(Cl)C4(Cl)C(Cl)(Cl)C5(Cl)C3(Cl)C1(Cl)C5(Cl)C24Cl` (configuration not stated), the Potency result in assay [1], in assay [2], in assay [3], in assay [4], in [5] and in assay [6] was “inactive” throughout. Besides, the Potency entry in [7], in assay [8], in [9], in [10], in [11] and in [12] was “inactive” throughout.
For the molecule `COc1ccc(Cc2nccc3cc(OC)c(OC)cc23)cc1OC`, the Potency entry in assay [1], in assay [2], in assay [3], in assay [4], in [13] and in assay [14] was “inactive” in each case. Further, the Potency entry in [7], in [15] and in [9] was “inactive” each time. For the same molecule, the figures for the Potency in assay [16] and in [12] were 15 µM (active) and 9.44 µM (active), respectively.
Turning to `CC1(C)[C@H](/C=C2\CCSC2=O)[C@@H]1C(=O)OCc1coc(Cc2ccccc2)c1`, the Potency result in assay [1], in [2], in [3], in [4], in [5] and in assay [6] was “inactive” throughout. In addition, the Potency entry in [7], in assay [8], in assay [15] and in assay [9] was “inactive” throughout.
As to `CN/C(=N\[N+](=O)[O-])NCc1cnc(Cl)s1`, the Potency entry in [1], in assay [2], in [3], in assay [4], in assay [5] and in assay [6] was “inactive” each time. For the same molecule, the Potency result in assay [7], in [8], in [15], in [16] and in [9] was “inactive” in each case.
With `CC(Cc1ccc2c(c1)OCO2)NO` (configuration not stated), the Potency entry in [1], in [2], in assay [3], in [4], in assay [5] and in assay [6] was “inactive” throughout. The Potency result in [7], in assay [8], in assay [15], in [9], in assay [10] and in assay [11] was “inactive” each time. Also, the Potency result in assay [12] is “inactive”.
For the molecule `Oc1cc(Cl)cc(Cl)c1`, the Potency entry in assay [1], in assay [2], in assay [3], in assay [4], in [5] and in [6] was “inactive” throughout. Moreover, the Potency result in assay [7], in assay [8], in assay [15], in [9] and in assay [11] was “inactive” each time.
Take `Nc1ccc(N=Nc2ccccc2)cc1`: the Potency result in assay [1], in assay [2], in assay [3], in assay [17], in assay [19] and in assay [15] was “inactive” in each case. Further, the Potency result in [10] and in [12] was “inactive” in each case. The Potency in [4] is 0.386 µM (active); in assay [13], 31.8 µM (active); in assay [18] it was 10.1 µM (active); in [20], 14.2 µM (active); in assay [5] it was 24.3 µM (active); in assay [6] it was 2.24 µM (active). Moreover, the Potency in [16] is 30.6 µM (active); in assay [9], 24.3 µM (active); in assay [11], 3.06 µM (active).
For the molecule `Nc1nc(N)nc(Cl)n1`, the Potency result in assay [1], in assay [2], in assay [3], in assay [4], in [5] and in [6] was “inactive” in each case. Further, the Potency entry in assay [7], in [8], in [15], in [16] and in assay [9] was “inactive” in each case.
Take `CC(C)[C@@H](Nc1ccc(C(F)(F)F)cc1Cl)C(=O)OC(C#N)c1cccc(Oc2ccccc2)c1` (some centres not stated): the Potency result in [1], in assay [2], in [3], in [4], in [5] and in assay [6] was “inactive” throughout. The Potency entry in assay [7], in assay [8], in assay [15], in assay [16] and in assay [9] was “inactive” in each case.
